About 410 targets per protein were measured; listed, in parts, are those with the strongest signals and a random draw of the rest.
Tests used:
Assay in all cases: glycan array binding signal (z-score within array); higher = stronger binding
Details in all cases: glycan notation: IUPAC condensed, linker removed
[1] = target: GlcNAc(b1-3)Gal(b1-4)GlcNAc(b1-2)[GlcNAc(b1-3)Gal(b1-4)GlcNAc(b1-6)]Man(a1-6)[GlcNAc(b1-3)Gal(b1-4)GlcNAc(b1-2)Man(a1-3)]Man(b1-4)GlcNAc(b1-4)GlcNAc
Procedure, shortened: (§1)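 Arrays were curated from the Consortium for Functional Glycomics database, 3228 in total, and kept only where the protein sequence was available. Binding is expressed as a within-array Z-score. This score was averaged across arrays of the same protein sequence at different concentrations or buffers and across linkers, and negative values can be read as non-binding.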

[2] = target: GlcNAc(b1-3)Gal(b1-4)GlcNAc(b1-3)Gal(b1-4)GlcNAc(b1-2)Man(a1-3)[GlcNAc(b1-3)Gal(b1-4)GlcNAc(b1-3)Gal(b1-4)GlcNAc(b1-2)Man(a1-6)]Man(b1-4)GlcNAc(b1-4)GlcNAc
Procedure, shortened: as §1

[3] = target: GlcNAc(b1-3)Gal(b1-4)GlcNAc(b1-3)Gal(b1-4)GlcNAc(b1-2)Man(a1-3)[GlcNAc(b1-3)Gal(b1-4)GlcNAc(b1-3)Gal(b1-4)GlcNAc(b1-2)Man(a1-6)]Man(b1-4)GlcNAc(b1-4)[Fuc(a1-6)]GlcNAc
Procedure, shortened: as §1

[4] = target: GlcNAc(b1-3)Gal(b1-4)GlcNAc(b1-3)Gal(b1-4)GlcNAc(b1-2)[GlcNAc(b1-3)Gal(b1-4)GlcNAc(b1-3)Gal(b1-4)GlcNAc(b1-6)]Man(a1-6)[GlcNAc(b1-3)Gal(b1-4)GlcNAc(b1-3)Gal(b1-4)GlcNAc(b1-2)Man(a1-3)]Man(b1-4)GlcNAc(b1-4)[Fuc(a1-6)]GlcNAc
Procedure, shortened: as §1

[5] = target: GlcNAc(b1-3)Gal(b1-4)GlcNAc(b1-3)Gal(b1-4)GlcNAc(b1-3)Gal(b1-4)GlcNAc(b1-2)Man(a1-3)[GlcNAc(b1-3)Gal(b1-4)GlcNAc(b1-3)Gal(b1-4)GlcNAc(b1-3)Gal(b1-4)GlcNAc(b1-2)Man(a1-6)]Man(b1-4)GlcNAc(b1-4)GlcNAc
Procedure, shortened: as §1

[6] = target: GlcNAc(b1-3)Gal(b1-4)GlcNAc(b1-3)Gal(b1-4)GlcNAc(b1-3)Gal(b1-4)GlcNAc(b1-2)Man(a1-3)[GlcNAc(b1-3)Gal(b1-4)GlcNAc(b1-3)Gal(b1-4)GlcNAc(b1-3)Gal(b1-4)GlcNAc(b1-2)Man(a1-6)]Man(b1-4)GlcNAc(b1-4)[Fuc(a1-6)]GlcNAc
Procedure, shortened: as §1

[7] = target: GlcNAc(b1-3)Gal(b1-4)GlcNAc(b1-3)Gal(b1-4)GlcNAc(b1-3)Gal(b1-4)GlcNAc(b1-2)[GlcNAc(b1-3)Gal(b1-4)GlcNAc(b1-3)Gal(b1-4)GlcNAc(b1-3)Gal(b1-4)GlcNAc(b1-6)]Man(a1-6)[GlcNAc(b1-3)Gal(b1-4)GlcNAc(b1-3)Gal(b1-4)GlcNAc(b1-3)Gal(b1-4)GlcNAc(b1-2)Man(a1-3)]Man(b1-4)GlcNAc(b1-4)[Fuc(a1-6)]GlcNAc
Procedure, shortened: as §1

[8] = target: GlcNAc(b1-3)Gal(b1-4)GlcNAc(b1-3)Gal(b1-4)GlcNAc(b1-3)Gal(b1-4)GlcNAc(b1-3)Gal(b1-4)GlcNAc(b1-2)Man(a1-3)[GlcNAc(b1-3)Gal(b1-4)GlcNAc(b1-3)Gal(b1-4)GlcNAc(b1-3)Gal(b1-4)GlcNAc(b1-3)Gal(b1-4)GlcNAc(b1-2)Man(a1-6)]Man(b1-4)GlcNAc(b1-4)GlcNAc
Procedure, shortened: as §1

[9] = target: GlcNAc(b1-3)Gal(b1-4)GlcNAc(b1-3)Gal(b1-4)GlcNAc(b1-3)Gal(b1-4)GlcNAc(b1-3)Gal(b1-4)GlcNAc(b1-2)Man(a1-3)[GlcNAc(b1-3)Gal(b1-4)GlcNAc(b1-3)Gal(b1-4)GlcNAc(b1-3)Gal(b1-4)GlcNAc(b1-3)Gal(b1-4)GlcNAc(b1-2)Man(a1-6)]Man(b1-4)GlcNAc(b1-4)[Fuc(a1-6)]GlcNAc
Procedure, shortened: as §1

[10] = target: GlcNAc(b1-3)Gal(b1-4)GlcNAc(b1-3)Gal(b1-4)GlcNAc(b1-3)Gal(b1-4)GlcNAc(b1-3)Gal(b1-4)GlcNAc(b1-2)[GlcNAc(b1-3)Gal(b1-4)GlcNAc(b1-3)Gal(b1-4)GlcNAc(b1-3)Gal(b1-4)GlcNAc(b1-3)Gal(b1-4)GlcNAc(b1-6)]Man(a1-6)[GlcNAc(b1-3)Gal(b1-4)GlcNAc(b1-3)Gal(b1-4)GlcNAc(b1-3)Gal(b1-4)GlcNAc(b1-3)Gal(b1-4)GlcNAc(b1-2)Man(a1-3)]Man(b1-4)GlcNAc(b1-4)[Fuc(a1-6)]GlcNAc
Procedure, shortened: as §1

[11] = target: Man(a1-3)[Man(a1-6)]Man(a1-6)[Man(a1-3)]Man(b1-4)GlcNAc(b1-4)GlcNAc
Procedure, shortened: as §1

[12] = target: Man(a1-3)[Man(a1-6)]Man(b1-4)GlcNAc(b1-4)[Fuc(a1-6)]GlcNAc
Procedure, shortened: as §1

[13] = target: Neu5Ac(a2-3)Gal(b1-3)[Neu5Ac(a2-6)]GlcNAc(b1-3)[Fuc(a1-3)[Gal(b1-4)]GlcNAc(b1-6)]Gal(b1-4)Glc
Procedure, shortened: as §1

[14] = target: Neu5Ac(a2-3)Gal(b1-4)GlcNAc(b1-6)GalNAc
Procedure, shortened: as §1

[15] = target: Neu5Ac(a2-3)Gal(b1-4)[Fuc(a1-3)]GlcNAc(b1-6)[Gal(b1-3)]GalNAc
Procedure, shortened: as §1

[16] = target: Neu5Ac(a2-3)[GalNAc(b1-4)]Gal(b1-4)GlcNAc(b1-3)GalNAc
Procedure, shortened: as §1

[17] = target: Neu5Ac(a2-6)Gal(b1-4)GlcNAc(b1-2)Man(a1-3)[GlcNAc(b1-4)][Neu5Ac(a2-6)Gal(b1-4)GlcNAc(b1-2)Man(a1-6)]Man(b1-4)GlcNAc(b1-4)GlcNAc
Procedure, shortened: as §1

[18] = target: Neu5Ac(a2-6)Gal(b1-4)GlcNAc(b1-3)[Neu5Ac(a2-6)Gal(b1-4)GlcNAc(b1-6)]GalNAc
Procedure, shortened: as §1

[19] = target: Neu5Ac(a2-6)GlcNAc(b1-4)GlcNAc(b1-4)GlcNAc
Procedure, shortened: as §1

[20] = target: Neu5Ac(a2-8)Neu5Ac(a2-3)[GalNAc(b1-4)]Gal(b1-4)Glc
Procedure, shortened: as §1

[21] = target: Neu5Ac(a2-8)Neu5Ac(a2-8)Neu5Ac(a2-3)[Gal(b1-3)GalNAc(b1-4)]Gal(b1-4)Glc
Procedure, shortened: as §1

[22] = target: Neu5Ac(a2-8)Neu5Ac(a2-8)Neu5Ac(a2-3)[GalNAc(b1-4)]Gal(b1-4)Glc
Procedure, shortened: as §1

B1: Di AAL2 (Agrocybe aegerita) (protein)
chain: MTSNVITQDLPIPVASRGFADIVGFGLDGVVIGRNAVNLQPFLAVKNFAQNAGGWLTTKHVRLIADTTGTGKGDIVGFGNAGVYVSVNNGKNTFADPPKMVIANFGYDAGGWRVEKHLRYLADIRKIGRADIIGFGEKGVLVSRNNGGLNFGPATLVLKDFGYDAGGWRLDRHLRFLADVTGNGHLDIVGFGDKHVFISRNNGDGTFAPAKSVIDNFCIDAGGWKIGDHPRFVADLTGDGTADIIGCGKAGCWVALNNGGGVFGQVKLVINDFGTDKGWQAAKHPRFIADLTGNGRGDVVGFGNAGVYVALNNGDGTFQSAKLVLKDFGVQQGWTVSKHRRFVVDLTGDGCADIIGFGEKETLVSYNDGKGNFGPVKALTNDFSFSGGKWAPETTVCWMANLDSSRHPAPAPMTSNVITQDLPIPVASRGFADIVGFGLDGVVIGRNAVNLQPFLAVKNFAQNAGGWLTTKHVRLIADTTGTGKGDIVGFGNAGVYVSVNNGKNTFADPPKMVIANFGYDAGGWRVEKHLRYLADIRKIGRADIIGFGEKGVLVSRNNGGLNFGPATLVLKDFGYDAGGWRLDRHLRFLADVTGNGHLDIVGFGDKHVFISRNNGDGTFAPAKSVIDNFCIDAGGWKIGDHPRFVADLTGDGTADIIGCGKAGCWVALNNGGGVFGQVKLVINDFGTDKGWQAAKHPRFIADLTGNGRGDVVGFGNAGVYVALNNGDGTFQSAKLVLKDFGVQQGWTVSKHRRFVVDLTGDGCADIIGFGEKETLVSYNDGKGNFGPVKALTNDFSFSGGKWAPETTVCWMANLDSSRH
glycan array binding signal (z-score) [1]: 5.83
glycan array binding signal (z-score) [2]: 3.47
glycan array binding signal (z-score) [3]: 3.72
glycan array binding signal (z-score) [4]: 5.12
glycan array binding signal (z-score) [5]: 5.42
glycan array binding signal (z-score) [6]: 4.23
glycan array binding signal (z-score) [7]: 5.39
glycan array binding signal (z-score) [8]: 5.42
glycan array binding signal (z-score) [9]: 5.09
glycan array binding signal (z-score) [10]: 5.69
glycan array binding signal (z-score) [11]: -0.333
glycan array binding signal (z-score) [12]: -0.327
glycan array binding signal (z-score) [13]: -0.313
glycan array binding signal (z-score) [14]: -0.218
glycan array binding signal (z-score) [15]: -0.336
glycan array binding signal (z-score) [16]: -0.285
glycan array binding signal (z-score) [17]: -0.319
glycan array binding signal (z-score) [18]: -0.251
glycan array binding signal (z-score) [19]: -0.302
glycan array binding signal (z-score) [20]: -0.29
glycan array binding signal (z-score) [21]: -0.297
glycan array binding signal (z-score) [22]: -0.284

— the supplement of paper PMC8728848
